# According to the supplement of paper PMC13380429:
# What was measured:
# [1] = tested on: Vero E6 infected with SARS-CoV-2; assay: morphology score (similarity to uninfected cells); higher = more like uninfected cells; details: 24 h
# [2] = tested on: Vero E6 infected with SARS-CoV-2; assay: SARS-CoV-2 infection rate relative to infected DMSO; higher = more infection, active = 60 or less; details: 24 h
SMILES,morphology score [1],SARS-CoV-2 infection rate [2]
CCOC(=O)c1ccc(N(C)c2csc(-c3ccccc3)n2)cc1 [neuropathiazol] (10 µM),-0.0531,110% (inactive)
CCCCCCCC/C=C\CCCCCCCC(=O)N[C@@H](CO)Cc1ccc(O)cc1 (10 µM),0.123,104% (inactive)
CCCCc1ccc(O)cc1O [rucinol] (10 µM),-0.0981,99% (inactive)
CCOCc1nc2c(N)nc3ccccc3c2n1CC(C)(C)O [resiquimod] (10 µM),0.0727,113% (inactive)
Cc1cnc(CNC(=O)c2c(=O)c3ccc(N4CCCN(C)CC4)nc3n3c2sc2ccccc23)cn1 (0.833333 µM),0.0323,109% (inactive)
C[C@H]1CCc2c(cc(Br)c(F)c2Br)N1C=O (10 µM),0.0995,94.5% (inactive)
CC(=O)O[C@]1(C(C)=O)CC[C@H]2[C@@H]3C[C@H](C)C4=CC(=O)CC[C@]4(C)[C@H]3CC[C@@]21C [medroxyprogesterone-acetate] (10 µM),0.153,105% (inactive)
N.N.O=C([O-])C[O-].[Pt+2] [nedaplatin] (10 µM),0.0896,102% (inactive)
CS(=O)(=O)c1cccc(CNc2nc(Nc3ccc4c(c3)CCC(=O)N4)ncc2C(F)(F)F)c1 (0.833333 µM),0.138,114% (inactive)
C=C[C@@H]1C[C@]1(NC(=O)[C@@H]1C[C@@H](Oc2ncc(OC)c3ccc(Cl)cc23)CN1C(=O)[C@@H](NC(=O)OC(C)(C)C)C(C)(C)C)C(=O)NS(=O)(=O)C1CC1 [asunaprevir] (10 µM),0.192,85% (inactive)
O=C(Nc1cc(C(F)(F)F)cc(C(F)(F)F)c1)c1cnc(Cl)nc1C(F)(F)F (10 µM),-0.17,111% (inactive)
Cc1cccc(OCC(O)CNC(C)(C)C)c1C (configuration not stated) [xibenolol] (10 µM),0.0955,97.5% (inactive)
CN1CCCN(C(c2ccccc2)c2ccc(Cl)cc2)CC1 (configuration not stated) [homochlorcyclizine] (10 µM),0.29,59.5% (active)
COc1cc(C[C@@H](CO)[C@H](CO)Cc2ccc(O)c(OC)c2)ccc1O [secoisolariciresinol-(-)] (10 µM),-0.0638,109% (inactive)
CCC1(c2c[nH]cn2)Cc2ccccc2C1 [atipamezole] (10 µM),-0.114,112% (inactive)
Cc1cc2nc3c(=O)[nH]c(=O)nc-3n(C[C@H](O)[C@H](O)[C@H](O)CO)c2cc1C [riboflavin] (10 µM),0.208,102% (inactive)
O=S(=O)(N[C@H](CO)C(C(F)(F)F)C(F)(F)F)c1ccc(Cl)s1 [begacestat] (10 µM),0.00774,98% (inactive)
O=C1c2cccc(O)c2C(=O)c2c(O)cc(CO)cc21 [aloe-emodin] (10 µM),0.29,101% (inactive)
Cc1[nH]c2ccc(F)cc2c1-c1nc2c3cccnc3c3ncccc3c2[nH]1 (10 µM),0.21,102% (inactive)
CCCCCCCCCCC(C)(C)C(=O)Nc1c(OC)cc(OC)cc1OC (10 µM),-0.024,111% (inactive)
CC1=C(C(=O)OC(C)C)C(c2cccc([N+](=O)[O-])c2)C(C(=O)OC2CN(C(c3ccccc3)c3ccccc3)C2)=C(N)N1 (configuration not stated) [azelnidipine] (10 µM),0.295,71.5% (inactive)

SMILES,morphology score [1],SARS-CoV-2 infection rate [2]
C[C@H]1[C@H](NC(=O)/C(=N\OC(C)(C)C(=O)O)c2csc(N)n2)C(=O)N1S(=O)(=O)O [aztreonam] (10 µM),-0.0447,94% (inactive)
N#CCCCSC(=N)N [kevetrin] (10 µM),0.195,92% (inactive)
COCc1nnc(N2CC(Oc3ccc(F)cc3Cl)C2)n1-c1ccc(OC)nc1 (10 µM),-0.109,106% (inactive)
C[C@@H]1C[C@H]2[C@@H]3C[C@H](F)C4=CC(=O)C=C[C@]4(C)[C@@]3(Cl)[C@@H](O)C[C@]2(C)[C@H]1C(=O)COC(=O)C(C)(C)C [clocortolone-pivalate] (10 µM),0.067,98% (inactive)
COc1ccc(-c2cc(=O)c3c(O)cc(O)cc3o2)cc1O [diosmetin] (10 µM),0.205,106% (inactive)
O=C1c2c(O)cccc2Cc2cccc(O)c21 [anthralin] (10 µM),-0.0665,94% (inactive)
NC(Cc1ccc(I)cc1)C(=O)O (stereo in doubt) [4-iodo-L-phenylalanine] (10 µM),0.202,105% (inactive)
CC(C)(O)c1ccn2c(-c3ccc(F)c(-c4ccc(F)cc4C#N)c3)cnc2c1F (10 µM),-0.0136,108% (inactive)
Cn1c(=O)c(F)c(Nc2ccc(I)cc2F)c2c(=O)n(C[C@@H](O)CO)cnc21 (0.833333 µM),-0.0443,109% (inactive)
CN(C)CCOC(=O)C(c1ccccc1)C1(O)CCCC1 (configuration not stated) [cyclopentolate] (10 µM),0.178,93% (inactive)
CCN[C@H]1C[C@H](C)S(=O)(=O)c2sc(S(N)(=O)=O)cc21 [dorzolamide] (10 µM),0.0923,100% (inactive)
CC(=O)OCC(=O)NCCCOc1cccc(CN2CCCCC2)c1 [roxatidine-acetate] (10 µM),0.0141,110% (inactive)
CCC(=O)Nc1cccc(Oc2nc(Nc3ccc(N4CCN(C)CC4)cc3OC)ncc2Cl)c1 (10 µM),0.0191,114% (inactive)
Nc1ccn([C@H]2C[C@H](O)[C@@H](CO)O2)c(=O)n1 [torcitabine] (10 µM),-0.00729,108% (inactive)
COc1cc(C(=O)NCC2(N(C)C)CCCC2)cc(OC)c1OCc1ccccc1 (10 µM),0.334,77.5% (inactive)
O=C1C(Cl)=C(NCCN2CCOCC2)C(=O)c2ncccc21 (0.833333 µM),0.143,94% (inactive)
Cc1nccn1CCC(C(N)=O)(c1ccccc1)c1ccccc1 [imidafenacin] (10 µM),0.133,93% (inactive)
CC1CNc2c(cccc2S(=O)(=O)N[C@@H](CCCNC(=N)N)C(=O)N2CC[C@@H](C)C[C@@H]2C(=O)O)C1 (mixture of isomers) [argatroban] (10 µM),-0.0153,115% (inactive)
CC(=O)Nc1ccc(C(=O)NC(C)(C)C)cc1 (10 µM),0.0601,106% (inactive)
Cc1nn(-c2ccccc2)c(C)c1/C=N/N1CCN(Cc2ccccc2)CC1 (10 µM),0.00911,117% (inactive)
Cc1cc(OI)c(C(C)C)cc1-c1cc(C(C)C)c(OI)cc1C [thymol-iodide] (10 µM),-0.117,104% (inactive)

SMILES,morphology score [1],SARS-CoV-2 infection rate [2]
CN1CC[C@@H]2CN3CCc4cccc(c43)[C@@H]2C1 (10 µM),-0.0541,108% (inactive)
O=C1COc2nccc(-c3ccccc3F)c2CN1Cc1cc(C(F)(F)F)cc(C(F)(F)F)c1 (10 µM),-0.194,108% (inactive)
CC(=O)[C@H]1CC[C@H]2[C@@H]3CCC4=CC(=O)CC[C@]4(C)[C@H]3CC[C@]12C [progesterone] (10 µM),0.206,96% (inactive)
Cn1c(-c2ccccc2)nnc1S(C)(=O)=O (10 µM),0.268,86.5% (inactive)
O=c1[nH]ccc2cc(OC3CCNCC3)ccc12 (10 µM),0.27,110% (inactive)
CC[C@@H](C(=O)[C@@H](C)[C@@H](O)[C@H](C)[C@@H]1O[C@@H]([C@@H](CC)C(=O)O)CC[C@@H]1C)[C@H]1O[C@]2(C=C[C@@H](O)[C@]3(CC[C@@](C)([C@H]4CC[C@](O)(CC)[C@H](C)O4)O3)O2)[C@H](C)C[C@@H]1C [Salinomycin (Procoxacin)] (10 µM),-0.00386,108% (inactive)
C[C@]12CCC(=O)C(O)=C1CC[C@@H]1[C@@H]2CC[C@]2(C)C(=O)CC[C@@H]12 [formestane] (10 µM),-0.134,115% (inactive)
Nc1ncnc2c1ncn2[C@@H]1O[C@H](CO)C[C@H]1O [cordycepin] (10 µM),-0.1,112% (inactive)
CC(CCc1ccc(O)cc1)NCCc1ccc(O)c(O)c1 (configuration not stated) [dobutamine] (10 µM),-0.179,113% (inactive)
CC(C)c1cc(-c2n[nH]c(=O)n2-c2ccc3c(ccn3C)c2)c(O)cc1O [ganetespib] (0.833333 µM),0.0711,111% (inactive)
CCCC[P+](CCCC)(CCCC)Cc1ccc(NC(=O)[C@H](Cc2ccc3ccccc3c2)N/C(=N/C2CCCCC2)NC2CCCCC2)cc1 (10 µM),0.122,92% (inactive)
O=C(O)c1ccc(-c2ccc3cc(O)c(C45CC6CC(CC(C6)C4)C5)cc3c2)cc1 (10 µM),-0.0522,106% (inactive)
O=C(Nc1ccc(S(=O)(=O)Nc2nccs2)cc1)C(c1ccccc1)c1ccccc1 (10 µM),-0.0899,105% (inactive)
CC[C@H](c1ccc(O)cc1)[C@@H](CC)c1ccc(O)cc1 [hexestrol] (10 µM),0.143,102% (inactive)
Nc1ccc([As](=O)(O)O)cc1 [arsanilic-acid] (10 µM),-0.00345,103% (inactive)
CN(C(=O)c1c(O)c2ccccc2n(C)c1=O)c1ccccc1 [roquinimex] (10 µM),0.211,94.5% (inactive)
O=[N+]([O-])c1c(Nc2cc(F)cc(Cl)c2)ccc2nonc12 (10 µM),0.097,94.5% (inactive)
O=C1NC(=O)c2c1c1c3ccccc3[nH]c1c1[nH]c3ccccc3c21 [arcyriaflavin-a] (10 µM),0.363,106% (inactive)
Cc1oc2ccccc2c1CNC(=O)NCc1cccs1 (10 µM),0.0505,100% (inactive)
